From PubChem BioAssay
ALDH1A1 inh: blocks purified human ALDH1A1 activity; Potency, µM (titrated, usually from 75.3 µM), for the others: top-dose activity, negative = inhibition, most hits filed as inhibitors; Purified ALDH1A1, NADH fluorescence, propionaldehyde substrate; actives 7.3% (n = 220,000); P00352;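 further: potency means the concentration at half of the fitted maximal effect; plate controls were no enzyme wells and a reference inhibitor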
Target sequence (P00352 whole entry, looked up): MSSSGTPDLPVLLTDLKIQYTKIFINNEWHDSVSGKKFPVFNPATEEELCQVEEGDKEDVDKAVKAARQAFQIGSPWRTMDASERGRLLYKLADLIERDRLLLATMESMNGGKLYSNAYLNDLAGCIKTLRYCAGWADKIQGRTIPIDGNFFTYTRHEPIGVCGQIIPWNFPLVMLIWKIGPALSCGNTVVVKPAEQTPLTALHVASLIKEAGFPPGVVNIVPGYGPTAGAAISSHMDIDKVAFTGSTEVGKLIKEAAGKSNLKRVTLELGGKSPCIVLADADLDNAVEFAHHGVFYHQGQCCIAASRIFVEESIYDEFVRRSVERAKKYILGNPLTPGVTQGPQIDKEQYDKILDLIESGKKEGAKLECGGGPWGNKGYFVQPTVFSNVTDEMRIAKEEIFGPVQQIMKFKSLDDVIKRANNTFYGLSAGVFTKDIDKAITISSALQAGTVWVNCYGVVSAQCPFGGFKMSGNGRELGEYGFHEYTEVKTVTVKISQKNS
IMPase cell inh: IMPase inhibition in cells; P97697; CHO-M1 cells, IP1 accumulation, HTRF TR-FRET ratio; inhibition (IP1 accumulation), % at 46.1 µM; 120,000 tested, under 10 active; AID 901; active means well fitted curve in the direction sought with a large enough effect in the signal ratio, not every such curve was filed as active; inconclusive means small, poorly fitted or top-dose-only effect, or a change in a side signal; inactive means no such curve, though single readings can be large or run the other way; the % refers to the signal ratio;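 further: cells stimulated with carbachol in lithium chloride buffer; plate controls were DMSO basal wells for no effect and reference inhibitor wells for full effect; higher means more IMPase inhibition seen as more IP1 and lower FRET ratio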
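In this qHTS, compounds (final up to 46 uM) act on CHO-M1 cells that are then activated through the M1 receptor with carbachol, in pH 7.4 buffer containing 50 mM LiCl, for 30 min. IP1 accumulation is quantified by the IP-One immunoassay.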
HPGD block: blocks human HPGD enzyme activity. purified HPGD, NADH fluorescence kinetic, PGE2 substrate. Potency, µM, without a hit: at the highest dose activity change, negative = inhibition, most hits filed as inhibitors. actives 4.3% (n = 150,000); further: potency means the concentration at half of the fitted maximal effect
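20 nM HPGD preincubated 15 min at room temperature with compound in 50 mM Tris-HCl pH 8, 0.01% Tween 20. Started with 1 mM NAD+ and 30 uM prostaglandin E2; NADH fluorescence (360/450 nm) read 5 times over 30-s intervals, last minus first.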
* marks the source's active call; other numbers are inactive results; ? = inconclusive; . = not tested or not shown; [ ] = another dose, or the depositor's remark. Shown are actives, neighbours in structure and some others; about 9% of the full set was active somewhere. Unless noted, the call rests on the fitted dose curve; in most records, active means well fitted inhibition curve with a large enough effect (not every such curve was filed as active); inconclusive means small, poorly fitted or top-dose-only effect, or another doubt; inactive means no such curve, though single readings can be large or run the other way. Unless noted, on the % scale 0 is the no-effect control and ±100 the full control effect.

SMILES	ALDH1A1 inh	IMPase cell inh	HPGD block
C=CCOC(=O)C1=C[C@@H](c2ccc(Br)cc2)C[C@@H](OCc2ccc(CO)cc2)O1	18µM*	.	.
COCCn1c(C)cc(C(=O)CN2CCCCC2)c1C	4%	.	.
COc1ccccc1N/C(N)=N/c1nc(C(F)(F)F)cc(=O)[nH]1	-10%	.	.
COc1ccc(C(=O)OCC(=O)Nc2cc(S(=O)(=O)N3CCOCC3)ccc2N2CCCC2)cc1	-7%	.	.
COc1ccc2nc(SCC(=O)/C(C#N)=C(\C)N)[nH]c2c1	10%	2	.
CCOC(=O)C1CCN(C(=S)Nc2ccc(C)cc2)CC1	4%	.	.
COc1ccccc1NC(=O)C(=O)N/N=C(\C)CC(=O)Nc1ccc(OCc2ccccc2)cc1	1%	-6	-14%
CN(C)S(=O)(=O)c1ccc(NC(=O)c2c(F)cccc2Cl)cc1	0%	?	-14%
COC(=O)NNC(=O)Cc1cccc2ccccc12	4%	.	4%
O=C1N/C(=C/c2ccc(N3CCOCC3)o2)C(=O)N1c1cccc(Cl)c1	18µM*	.	.
O=C(C1=C(O)C(=O)N(CCc2ccccc2)C1c1ccncc1)c1cc2ccccc2o1 (stereo not given)	19µM*	.	.
CCOc1ccc(Oc2cc(N)cc([N+](=O)[O-])c2)cc1	-4%	.	.
C=CC[C@@H]1C=C[C@H](O/N=C(\C)CCN2CCc3nc(CC)c(CC)cc3C2)[C@H](CO)O1	10%[13.5 µM]	.	.
COc1cccc([C@@H]2Oc3ccc(OC)cc3/C(=N/O[C@@H](C)CN3CCCCc4nc(C)c(C)cc43)[C@@H]2O)c1	10%[13.5 µM]	.	.
Cc1ccc2c(c1)C(c1ccccc1)N(C(=O)c1ccc(Br)o1)CC(=O)N2 (stereo not given)	-16%	8	-1%
CCOC(=O)c1c(NC(=O)C2CC2)sc(C)c1CC	22µM*	.	?
CCOC(=O)c1cnn(-c2ccccc2)c1-n1cccc1	0%	11	-8%
CN1CCN(CCCCC(=O)c2ccccc2)CC1	7%	7	2%
CCOC(=O)C(=CNc1ccc(C#N)cc1)C(=O)OCC	-6%	.	.
COc1ccc(-n2c(C)cc(-c3csc(NC(=O)c4ccc(S(=O)(=O)N(C)C)cc4)n3)c2C)cc1	2.2µM*	.	-4%
O=C1c2ccccc2C(=O)C1c1ccnc2ccccc12	3%	?	2%
c1ccc(N2CCN(c3nnnn3-c3ccccc3)CC2)cc1	?	0	-2%
O=C(CSc1nnc(Cc2cccs2)n1Cc1ccco1)Nc1ccc(Br)cc1	20µM*	17	?
Cc1ccc(O)c(NC(=S)NC(=O)CC(C)C)c1	-4%	.	-9%
Cc1cc(C)n(CCc2nc(-c3ccc(C)o3)cs2)n1	4µM*	-2	25µM*
SMILES	ALDH1A1 inh	IMPase cell inh	HPGD block
CC(/C=C/c1cccs1)=C\C(=O)O	2%	4	-21%
Cc1ccc(C(=O)NC(=S)Nc2ccccc2C(F)(F)F)c(C)c1	13µM*	3	-15%
CCCCN(CCCC)S(=O)(=O)c1ccc(NC(=O)c2c(-c3ccccc3)noc2C)cc1	.	10	.
CCNc1nc(NC(C)(C)C)nc(N2CCCC2)n1	5%	9	-7%
COC(=O)c1ccc(NC(=O)c2ccccc2)o1	-12%	-6	32µM*
O=C(C1CC=CCC1)N1CCC(CO)(Cc2ccc(Cl)cc2)CC1 (stereo not given)	5%	.	.
CCN(CC)S(=O)(=O)N1CCC(C(=O)NCc2ccc(C)cc2)CC1	4.5µM*	-2	-9%
CCc1cc2cc3c(cc2nc1SCC(=O)N1CCN(C(=O)c2ccco2)CC1)OCO3	?	3	-17%
COc1ccccc1/C=N/NC(=O)c1ccc(Cn2nc([N+](=O)[O-])cc2C)cc1	14µM*	.	?
CCOc1ccc(NS(=O)(=O)c2cc(NC(=O)CCC(=O)c3cccs3)ccc2Cl)cc1	-8%	.	.
CCOC(=O)C1CCN(C(=S)Nc2ccc(S(N)(=O)=O)cc2)CC1	15µM*	.	28µM*
C=C(C)CC(Nc1ccc(OC)cc1)c1ccco1 (stereo not given)	-6%	.	.
COc1ccc(C)cc1Nc1ccc(C(=O)O)cc1[N+](=O)[O-]	3%	.	.
CCOC(=O)c1csc(NC(=O)CSc2nnnn2-c2cccc(OC)c2)n1	-9%	-6	-12%
CC1(C)N=C(c2cccc(F)c2)C(=O)N1	6%	?	-4%
CCC(=O)N1CCc2cc(S(=O)(=O)CCC(=O)N3CCc4ccccc4C3)ccc21	13µM*	-1	-3%
Cc1ccccc1NC(=S)N1CCN(Cc2ccc3c(c2)OCO3)CC1	5%	5	1%
Clc1cc(Sc2ccc(Br)cc2)nnc1-c1ccccc1	1µM*	4	-21%
COc1cc(C(N)=O)cc(Cl)c1OC	1%	.	.
COc1ccc(-c2nc(SCC(=O)Nc3ccc4c(c3)OCCO4)c(-c3ccc(F)cc3)[nH]2)cc1OC	.	8	.
CC(=O)OC1CCC2(C)C3CC(=O)C4(C)C(CC5OC6(CCC(C)CO6)C(C)C54)C3CC[C@H]2C1 (stereo not given in full)	3%	.	-7%
O=C(Cl)c1c(Cl)cccc1Cl	?	.	-7%
COc1ccc(-c2cc(=O)c3c(O)c(OC)c(O)cc3o2)cc1	-10%	.	.
NS(=O)(=O)c1ccc(CNC(=S)Nc2ccc(F)c(Cl)c2)cc1	-21%	.	.
C=CCNC(=O)c1ccccc1Cl	-3%	-4	16µM*
SMILES	ALDH1A1 inh	IMPase cell inh	HPGD block
Cc1ccc(S(=O)(=O)N[C@H]2COC(=O)CC=C[C@@H](C)[C@H]3C=C[C@H](O)[C@@H](COC(=O)CC=C[C@H]2C)O3)cc1	5%[13.5 µM]	.	.
Cc1ccc(NC(=S)NC(=O)c2ccccc2)cc1NC(=S)NC(=O)c1ccccc1	3.5µM*	.	.
CN(C)C(=O)c1ccc2c(c1)n(C)c(=O)n2C	-2%	2	-12%
O=C(NC(=S)Nc1ccc(S(=O)(=O)N2CCCC2)cc1)C1CC1	20µM*	.	.
CCC(=O)Nc1cccc(NC(=O)CSc2nnnn2Cc2ccccc2)c1	20µM*	2	-13%
CNC(=O)C1CC(=O)N(CCCc2ccccc2)C(=Nc2ccccc2)S1 (stereo not given)	?	0	0%
CC(=O)N1CCc2cc(C(=O)CN3CCCCC3)ccc21	22µM*	2	16µM*
CCOC(=O)c1c(C)nc2c(c1-c1cc(OC)ccc1OC)C(=O)c1ccccc1-2	-10%	-10	-25%
CCn1cc(S(=O)(=O)N2CCN(Cc3cccc(Cl)c3)CC2)cn1	14%	.	.
COc1ccc(C(=O)N2CCC[C@@]3(CCN(Cc4ccncc4)C3)C2)cc1	28µM*	.	35µM*
CC(C)(C)n1nnnc1C(c1cccnc1)N1CCN(c2cccc(C(F)(F)F)c2)CC1 (stereo not given)	?	5	-6%
CCC(C(=O)Nc1cc(Cl)c(OC)cc1OC)c1ccccc1 (stereo not given)	20µM*	.	.
O=[N+]([O-])c1ccccc1CNC(Cc1ccccc1)c1ccccc1 (stereo not given)	13µM*	-5	-14%
COc1cc(C2c3c(oc4ccccc4c3=O)C(=O)N2CCN2CCOCC2)cc(OC)c1OC (stereo not given)	8%	10	3%
